Reference: PubChem BioAssay (Tox21)
Results filed as inconclusive are left out. Values without a mark were called inactive. Active and inactive are the calls of the source. Calls come from the whole dose curve; as a rule, active = well fitted activation curve with a large enough effect in the repeat runs; inconclusive = weak or mixed curves; inactive = flat fitted curve, though single readings scatter.

Test: A CellTox Green Cytotoxicity Assay to monitor cytotoxicity in HEK293 cells - 40 hour (AID 1224871); note: nearly all actives have a fitted effect of over 45% in size
Settings: CellTox Green fluorescence; series mostly up to 76.8 µM; cytotoxicity increase: at the top concentration
From the text: National Center for Advancing Translational Sciences [NCATS]
NIH Chemical Genomics Center [NCGC]
U.S. Environmental Protection Agency [EPA]
National Institutes of Environmental Health Sciences [NIEHS]
National Toxicology Program [NTP]
Cell-based models are critical for drug discovery. Determining the natural cytotoxic effects resulting from test compounds is an essential research activity. A CellTox Green Cytotoxicity Assay to monitor cytotoxicity in real time of continues cell culture during 40 hours of the compound treatment was used to screen Tox21 10K library compounds in Hek293 cells. CellTox Green Cytotoxicity Assay is a nonlytic, homogeneous, biofluorescent method to measure cytotoxicity in cell culture after experimental manipulation. The assay system uses a proprietary asymmetric cyanine dye that is excluded from viable cells but preferentially stains the dead cell's DNA. […] Viable cells produce no appreciable increases in fluorescence. Therefore, the fluorescence signal produced by the binding interaction with dead cell DNA is proportional to cytotoxicity.
The mixture of Hek293 cell suspension and reagents were dispensed at 600cells/6 ul/well in 1536-well tissue culture treated black solid bottom plates using a Multidrop dispenser. After the assay plates were incubated at a 37 C/5% CO2 incubator for 5 hours, 23 nL of compounds dissolved in DMSO, positive and negative controls was transferred to the assay plate by a pintool work station. The plates were incubated at 37 C for 40 hours. The fluorescence intensity were measured at 0h, 8h, 16h, 24h, 32h and 40h time points using ViewLux plate reader during compound treatment.
% is set by controls: 0 for no effect and ±100 for the full control effect; potency is the fitted concentration of half-maximal effect.

First: O=C(O)c1ccccc1-n1cc(C(=O)O)c(=O)c2cc(Nc3c(F)cc(F)cc3Cl)c(Cl)cc21
Second: O=C(N[C@@H](Cc1ccccc1)[C@@H](O)C(=O)N1C[C@@H](O)[C@@H](O)C1)c1cc2cc(Cl)ccc2[nH]1
The “cytotoxicity increase” value of the first is lower: -1.33% for the first, 14.5% for the second.

First: C=CCCC
Second: CCCOC(C)=O
The “cytotoxicity increase” value of the first is higher: -0.26% for the first, -12.9% for the second.

First: CCCC(=O)OCc1ccccc1
Second: COC(=O)Cc1cccc2ccccc12
The “cytotoxicity increase” value of the first is higher: 6.14% for the first, 1.77% for the second.

Compared with `Nc1nc(Cl)nc2c1ncn2[C@H]1C[C@H](O)[C@@H](CO)O1`, `Cc1cc(C)n(CO)n1` is higher in “cytotoxicity increase” value: 0.268% for the first, 3.19% for the second.

First: C=CC(=O)NC(C)(C)C
Second: C=CC(C)(O)CC/C=C(/C)CCC=C(C)C (stereo not given)
The “cytotoxicity increase” value of the first is lower: -13.5% for the first, 17% for the second.

Going from `O=C1C=CCCC1` to `CCCC1CCCC(=O)O1` (stereo not given), the “cytotoxicity increase” value falls from -1.22% to -7.18%.

First: O=C1c2ccccc2C(=O)C1c1ccc2cc(S(=O)(=O)O)cc(S(=O)(=O)O)c2n1
Second: CC(CN=Cc1ccccc1O)N=Cc1ccccc1O (stereo not given)
The “cytotoxicity increase” value of the first is lower: -13.5% for the first, -7.85% for the second.

First: O=C(O)c1cc(C(=O)O)cc([N+](=O)[O-])c1
Second: CC(=O)Nc1cccc(N)c1
The “cytotoxicity increase” value of the first is lower: -13.4% for the first, -1.97% for the second.

Compared with `CCCCCCC/C=C/C=O`, `CCCCCCCCCCCCSC#N` is higher in “cytotoxicity increase” value: 2.99% for the first, 12.6% for the second.

First: COc1cc(CNC(=O)CCCC/C=C/C(C)C)ccc1O
Second: CC(C)=CCC[C@H](C)CCO
The “cytotoxicity increase” value of the first is higher: 29.8% for the first, 12.5% for the second.

Compared with `Cc1c(N=C=O)cccc1N=C=O`, `C=Cc1ccc(C=C)cc1` is lower in “cytotoxicity increase” value: -3.77% for the first, -4.37% for the second.

Compared with `N#CCCCC(C#N)CCC#N` (stereo not given), `C=C(C)C(=O)OCCCCCCCCCCOC(=O)C(=C)C` is higher in “cytotoxicity increase” value: -3% for the first, 18.1% for the second.

Compared with `C(/C=C/C=C/Nc1ccccc1)=Nc1ccccc1`, `CC(O)C(C)O` (stereo not given) is lower in “cytotoxicity increase” value: -2.11% for the first, -7.66% for the second.

For `CCCC1CCOC(C)S1` (stereo not given), the “cytotoxicity increase” value was 5.21%.

Compared with `COc1ccc(/C=C/c2cc(OC)cc(=O)o2)cc1`, `COc1ccc(CN(CCN(C)C)c2ncccn2)cc1` is higher in “cytotoxicity increase” value: -14.2% [at 35.3 µM] for the first, 19.2% [at 35.3 µM] for the second.

Going from `CC1=C(C)C(=O)C(CCCCC#CCCCC#CCO)=C(C)C1=O` to `CCCc1nc(C)c2c(=O)[nH]c(-c3cc(S(=O)(=O)N4CCN(CC)CC4)ccc3OCC)nn12`, the “cytotoxicity increase” value falls from 16.1% [at 35.3 µM] to -31.2% [at 35.3 µM].

Going from `O=C(OC1C[C@H]2CC[C@@H](C1)[N+]21CCCC1)C(O)(c1ccccc1)c1ccccc1` (stereo not given in full) to `Nc1ccc(C(=O)Oc2ccccc2)c(O)c1`, the “cytotoxicity increase” value rises from -8.38% [at 35.3 µM] to 11.7% [at 35.3 µM].

Compared with `C[C@H](N)C(=O)N[C@@H](C)C(=O)NC1[C@H]2CN(c3nc4c(cc3F)c(=O)c(C(=O)O)cn4-c3ccc(F)cc3F)C[C@@H]12` (stereo not given in full), `Cc1c(Nc2ncccc2C(=O)O)cccc1C(F)(F)F` is lower in “cytotoxicity increase” value: -5.43% [at 35.3 µM] for the first, -18.6% [at 35.3 µM] for the second.

Compared with `Cc1ccc(Cl)c(OCC(O)CNC(C)(C)C)c1` (stereo not given), `O=C1c2ccccc2C(=O)c2c1ccc(O)c2O` is lower in “cytotoxicity increase” value: 3.55% [at 35.3 µM] for the first, -3.12% [at 35.3 µM] for the second.

Compared with `Nc1ncnc2c1ncn2[C@@H]1O[C@H](CO)[C@@H](O)[C@H]1O`, `Sc1nc(S)nc(S)n1` is lower in “cytotoxicity increase” value: 0.45% [at 35.3 µM] for the first, -12.6% [at 35.3 µM] for the second.

With `NC(=O)c1ccccc1C(N)=O` the Potency was 49.2 µM (active).
